Measured values reported in PubChem BioAssay (Tox21).
Several values for one entry are separate records, joined by “and”; a condition that tells them apart may be missing. Identical values can stand only once. Records with an inconclusive call do not appear. A call without a number means that no potency is given here. Values without a mark were called inactive. Activity calls are given as the source filed them. Unless noted, the call rests on the fitted dose curve; in most records, active means well fitted curve in the direction sought with a large enough effect in the repeat runs; inconclusive means weak or mixed curves; inactive means no such curve, though single readings can be large; an effect the other way counts as inactive or inconclusive.

Tests used:
[1] = qHTS assay to identify small molecule antagonists of the thyroid receptor (TR) signaling pathway - cell viability counter screen (AID 743064); further: nearly all actives have a fitted effect of over 50% in size; further: potency means the concentration at half of the fitted maximal effect
Summary of the method: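 In-well cytotoxicity read by CellTiter-Fluor (30 min, 37 C) following 23.5 h exposure of GH3 cells bearing a TRE-luciferase sensor. Compounds were added alongside 1 nM (final) T3 to drive TR transactivation.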

[2] = qHTS assay to identify small molecule antagonists of the thyroid receptor (TR) signaling pathway (AID 743065); further: nearly all actives have a fitted effect of over 55% in size; further: potency means the concentration at half of the fitted maximal effect
Summary of the method: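 GH3.TRE-Luc rat pituitary cells carrying two TR response elements driving luciferase were plated for 4 h, given compound plus 1 nM T3 (final), and incubated 23.5 h at 37 C. ONE-Glo luminescence measured reporter inhibition; CellTiter-Fluor fluorescence tracked cytotoxicity.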

[3] = tested on: thyroid hormone receptor (rat, GH3 cells); assay: qHTS assay to identify small molecule agonists of the thyroid receptor (TR) signaling pathway (AID 743066; calls by dose curve)
[4] = qHTS assay to identify small molecule antagonists of the estrogen receptor alpha (ER-alpha) signaling pathway - cell viability counter screen (AID 743074; calls by dose curve; further: nearly all actives have a fitted effect of over 45% in size; further: potency means the concentration at half of the fitted maximal effect)
[5] = biological target: Estrogen receptor (Homo sapiens) (UniProt P03372); assay: qHTS assay to identify small molecule agonists of the estrogen receptor alpha (ER-alpha) signaling pathway (AID 743075; calls by dose curve); details: HEK293 ER-alpha-UAS-bla, beta-lactamase FRET ratio, 18 h; activation: at 70.1 µM (top of the series)
Estrogen receptor (Homo sapiens), sequence (P03372 whole entry, looked up): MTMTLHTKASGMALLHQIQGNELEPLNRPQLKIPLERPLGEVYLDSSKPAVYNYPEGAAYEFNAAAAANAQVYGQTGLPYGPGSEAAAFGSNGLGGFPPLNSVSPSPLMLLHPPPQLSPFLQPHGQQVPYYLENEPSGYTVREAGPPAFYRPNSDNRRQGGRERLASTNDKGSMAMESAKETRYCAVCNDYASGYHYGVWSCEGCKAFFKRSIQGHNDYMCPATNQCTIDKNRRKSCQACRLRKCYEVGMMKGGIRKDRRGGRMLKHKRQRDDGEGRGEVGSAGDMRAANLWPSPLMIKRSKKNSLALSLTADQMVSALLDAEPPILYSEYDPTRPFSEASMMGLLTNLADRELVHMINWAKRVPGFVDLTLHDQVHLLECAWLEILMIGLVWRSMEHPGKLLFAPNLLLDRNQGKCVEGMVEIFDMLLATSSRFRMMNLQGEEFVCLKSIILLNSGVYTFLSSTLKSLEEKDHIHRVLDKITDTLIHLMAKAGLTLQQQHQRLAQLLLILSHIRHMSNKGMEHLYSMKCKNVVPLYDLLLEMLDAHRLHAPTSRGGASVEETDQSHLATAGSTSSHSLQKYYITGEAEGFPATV

[6] = qHTS assay to identify small molecule antagonists of the estrogen receptor alpha (ER-alpha) signaling pathway using the BG1 cell line (AID 743080; calls by dose curve;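 further: BG1 cells stimulated with 17beta-estradiol alongside compound; nearly all actives have a fitted effect of over 25% in size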; further: potency means the concentration at half of the fitted maximal effect)
Summary of the method: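 Quantitative HTS on the Tox21 10K library: BG1 cells with endogenous ER-alpha and ERE-luciferase reporter, 17beta-estradiol stimulation, 21.5 h compound exposure, luminescence endpoint with parallel fluorescence cytotoxicity counter-read.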

Aromatase (Homo sapiens) = Aromatase (Homo sapiens) (UniProt P11511); assay: qHTS assay to identify aromatase inhibitors (AID 743083); further: nearly all actives have a fitted effect of over 55% in size; further: potency means the concentration at half of the fitted maximal effect
Aromatase (Homo sapiens), sequence (P11511 whole entry, looked up): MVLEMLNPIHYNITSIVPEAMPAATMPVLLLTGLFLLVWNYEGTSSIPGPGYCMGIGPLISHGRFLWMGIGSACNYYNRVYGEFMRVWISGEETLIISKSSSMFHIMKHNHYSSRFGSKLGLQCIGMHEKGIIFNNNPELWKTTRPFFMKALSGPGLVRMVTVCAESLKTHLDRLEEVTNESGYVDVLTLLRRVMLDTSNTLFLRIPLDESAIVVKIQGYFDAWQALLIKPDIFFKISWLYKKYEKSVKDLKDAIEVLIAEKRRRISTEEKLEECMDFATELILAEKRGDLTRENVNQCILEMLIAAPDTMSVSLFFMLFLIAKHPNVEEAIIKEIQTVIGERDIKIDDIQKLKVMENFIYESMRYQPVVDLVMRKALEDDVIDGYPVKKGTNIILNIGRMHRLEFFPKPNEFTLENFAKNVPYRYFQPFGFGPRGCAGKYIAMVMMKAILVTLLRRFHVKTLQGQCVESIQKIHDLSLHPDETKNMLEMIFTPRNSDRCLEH

[7] = biological target: Aryl hydrocarbon receptor (Homo sapiens) (UniProt P35869); assay: qHTS assay to identify small molecule that activate the aryl hydrocarbon receptor (AhR) signaling pathway (AID 743085); further: nearly all actives have a fitted effect of over 15% in size; further: potency means the concentration at half of the fitted maximal effect;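 on activation: HG2L7.5c1 human HepG2 liver cells with stably integrated DRE-driven firefly reporter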
Aryl hydrocarbon receptor (Homo sapiens), sequence (P35869 whole entry, looked up): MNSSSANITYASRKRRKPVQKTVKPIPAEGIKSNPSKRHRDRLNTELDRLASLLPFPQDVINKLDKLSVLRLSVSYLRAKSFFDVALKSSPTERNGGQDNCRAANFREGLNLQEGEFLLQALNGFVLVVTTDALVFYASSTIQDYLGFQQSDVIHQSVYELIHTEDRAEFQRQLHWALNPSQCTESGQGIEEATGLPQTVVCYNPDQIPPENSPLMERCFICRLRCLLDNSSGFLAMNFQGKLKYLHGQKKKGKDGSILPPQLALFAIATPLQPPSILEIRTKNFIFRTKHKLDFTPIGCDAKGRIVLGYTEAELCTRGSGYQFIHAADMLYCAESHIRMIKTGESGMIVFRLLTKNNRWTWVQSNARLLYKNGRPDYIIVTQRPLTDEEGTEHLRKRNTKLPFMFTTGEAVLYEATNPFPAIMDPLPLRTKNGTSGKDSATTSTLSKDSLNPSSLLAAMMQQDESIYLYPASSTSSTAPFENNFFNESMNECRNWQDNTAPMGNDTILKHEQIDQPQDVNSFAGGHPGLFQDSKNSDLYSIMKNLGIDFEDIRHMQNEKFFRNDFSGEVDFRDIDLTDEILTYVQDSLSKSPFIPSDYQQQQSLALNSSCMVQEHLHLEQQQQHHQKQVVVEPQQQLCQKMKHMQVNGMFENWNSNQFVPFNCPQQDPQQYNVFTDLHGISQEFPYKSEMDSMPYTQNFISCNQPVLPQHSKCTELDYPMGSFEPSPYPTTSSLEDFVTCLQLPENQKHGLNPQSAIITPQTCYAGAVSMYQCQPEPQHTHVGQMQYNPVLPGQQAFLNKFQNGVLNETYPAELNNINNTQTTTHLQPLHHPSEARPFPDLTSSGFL
Summary of the method: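 Luminescence (ONE-Glo) from a dioxin-responsive-element luciferase reporter in HG2L7.5c1 HepG2 cells after 24 hr compound exposure at 37C; viability measured by CellTiter-Fluor fluorescence beforehand.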

[8] = biological target: Peroxisome proliferator-activated receptor gamma (Homo sapiens) (UniProt P37231); assay: qHTS assay to identify small molecule agonists of the peroxisome proliferator-activated receptor gamma (PPARg) signaling pathway (AID 743094; active means well fitted activation curve with a large enough effect in the signal ratio in the repeat runs, not every such curve was filed as active; the % refers to the signal ratio)
Peroxisome proliferator-activated receptor gamma (Homo sapiens), sequence (P37231 whole entry, looked up): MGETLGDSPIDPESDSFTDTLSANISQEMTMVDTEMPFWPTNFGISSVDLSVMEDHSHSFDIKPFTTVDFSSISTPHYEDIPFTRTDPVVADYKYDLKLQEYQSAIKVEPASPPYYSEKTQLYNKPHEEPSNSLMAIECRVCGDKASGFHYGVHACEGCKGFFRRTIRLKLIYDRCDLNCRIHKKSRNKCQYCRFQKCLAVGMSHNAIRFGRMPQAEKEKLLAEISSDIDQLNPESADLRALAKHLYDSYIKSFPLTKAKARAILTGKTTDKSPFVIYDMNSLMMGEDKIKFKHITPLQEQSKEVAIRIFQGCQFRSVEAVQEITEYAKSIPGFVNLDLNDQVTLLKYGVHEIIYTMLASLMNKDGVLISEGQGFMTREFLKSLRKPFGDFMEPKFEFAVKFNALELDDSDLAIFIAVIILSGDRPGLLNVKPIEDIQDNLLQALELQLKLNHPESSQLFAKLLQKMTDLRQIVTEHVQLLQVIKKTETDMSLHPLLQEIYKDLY
Summary of the method: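 Following 5 h plating at 37C, PPARg-bla HEK293H cells receive compound or DMSO for 17 h; fluorescence intensity is recorded after LiveBLAzer B/G loading for 1 h at room temperature.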

[9] = qHTS assay to identify small molecule antagonists of the peroxisome proliferator-activated receptor gamma (PPARg) signaling pathway - cell viability counter screen (AID 743194); further: nearly all actives have a fitted effect of over 55% in size; further: potency means the concentration at half of the fitted maximal effect
Summary of the method: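 PPARg-UAS-bla HEK293H cells were plated, rested 5 h at 37 C, then treated with compounds plus rosiglitazone (50 nM final) for 17 h at 37 C; viability was then read by CellTiter-Glo luminescence after 30 min at room temperature.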

[10] = qHTS assay for small molecule agonists of the antioxidant response element (ARE) signaling pathway (AID 743202; active means well fitted activation curve with a large enough effect in the signal ratio in the repeat runs, not every such curve was filed as active; the % refers to the signal ratio; further: potency means the concentration at half of the fitted maximal effect)
Summary of the method: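 Read-out: LiveBLAzer B/G FRET substrate fluorescence after 2 h at room temperature, following 16 h compound treatment at 37 C of HepG2 cells carrying an ARE-driven beta-lactamase reporter.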

[11] = qHTS assay for small molecule agonists of the antioxidant response element (ARE) signaling pathway - cell viability counter screen (AID 743203; calls by dose curve; further: nearly all actives have a fitted effect of over 55% in size; further: potency means the concentration at half of the fitted maximal effect)
Summary of the method: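 Compounds in DMSO were pinned onto ARE-bla HepG2 cells plated 5 hrs earlier at 2,000 cells/well. Sixteen hours later at 37C/5% CO2, CellTiter-Glo was added and luminescence measured after 30 min at room temperature.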

[12] = qHTS assay for small molecule activators of the heat shock response signaling pathway - cell viability counter screen (AID 743209); further: nearly all actives have a fitted effect of over 50% in size; further: potency means the concentration at half of the fitted maximal effect
Summary of the method: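 Counter screen for cytotoxicity in HeLa HSE-bla reporter cells. Treatment was 5 h at 37 C; viability was detected by luminescent ATP assay (CellTiter-Glo) in the same wells as the beta-lactamase read.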

[13] = qHTS assay to identify small molecule antagonists of the estrogen receptor alpha (ER-alpha) signaling pathway using the BG1 cell line - cell viability counter screen (AID 743081);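 further: compound given together with 17beta-estradiol as the ER stimulus; nearly all actives have a fitted effect of over 45% in size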; further: potency means the concentration at half of the fitted maximal effect
[14] = qHTS assay to identify aromatase inhibitors - cell viability counter screen (AID 743084); further: potency means the concentration at half of the fitted maximal effect
[15] = qHTS assay to identify small molecule that activate the aryl hydrocarbon receptor (AhR) signaling pathway - cell viability counter screen (AID 743086); further: nearly all actives have a fitted effect of over 45% in size; further: potency means the concentration at half of the fitted maximal effect
Summary of the method: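 HepG2-AhR-luc (HG2L7.5c1) cells, 4000/well, were preincubated 5 h at 37C, exposed to compound in qHTS format for 24 hr at 37C, then given CellTiter-Fluor for 30 min; viability was read as fluorescence in the reporter wells.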

[16] = biological target: Peroxisome proliferator-activated receptor gamma (Homo sapiens) (UniProt P37231); assay: qHTS assay to identify small molecule antagonists of the peroxisome proliferator-activated receptor gamma (PPARg) signaling pathway (AID 743191; calls by dose curve; further: nearly all actives have a fitted effect of over 30% in size)
Summary of the method: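 GeneBLAzer PPARg UAS-bla HEK293H cells carrying a UAS-driven beta-lactamase reporter were plated at 3000 cells/well, preincubated 5 h at 37C, then given compound for 17 h at 37C; LiveBLAzer B/G FRET substrate was read after 1 h at room temperature.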

[17] = qHTS assay for small molecule activators of the heat shock response signaling pathway (AID 743210; active means well fitted activation curve with a large enough effect in the signal ratio in the repeat runs, with a control signal flat, not every such curve was filed as active; the % refers to the signal ratio)
Summary of the method: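 HSE-bla HeLa cells (beta-lactamase reporter under heat shock response elements) were exposed to compounds for 5 h at 37 C, then loaded with LiveBLAzer B/G FRET substrate for 2.5 h at room temperature before fluorescence reading.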

[18] = biological target: Estrogen receptor (Homo sapiens) (UniProt P03372); assay: qHTS assay to identify small molecule antagonists of the estrogen receptor alpha (ER-alpha) signaling pathway (AID 743069; active means well fitted curve in the direction sought with a large enough effect in the signal ratio in the repeat runs, not every such curve was filed as active; the % refers to the signal ratio; further: potency means the concentration at half of the fitted maximal effect)
Summary of the method: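 HEK293 cells stably carrying an ER-alpha-UAS-bla beta-lactamase reporter were pre-cultured overnight in 2% charcoal-stripped FBS medium. Test compounds in DMSO were added together with 17beta-estradiol for 18 hr at 37C. Read-out was fluorescence after 2 hr with LiveBLAzer B/G FRET substrate at room temperature.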

[19] = biological target: Estrogen receptor (Homo sapiens) (UniProt P03372); assay: qHTS assay to identify small molecule agonists of the estrogen receptor alpha (ER-alpha) signaling pathway using the BG1 cell line (AID 743079); details: BG1Luc4E2 cells, ERE-luciferase agonist, 22 h; at 70.3 µM (top of the series); further: nearly all actives have a fitted effect of over 20% in size

Row | Structure (SMILES) | Potency [1] | Potency [2] | Potency [3] | Potency [4] | Potency [5] | Potency [6] | Potency (Aromatase (Homo sapiens)) | Potency [7] | Potency [8] | Potency [9] | Potency [10] | Potency [11] | Potency [12] | Potency [13] | Potency [14] | Potency [15] | Potency [16] | Potency [17] | Potency [18] | activation [19] [%]
1 | O=C(Nc1cccc([N+](=O)[O-])c1)c1cc2ccccc2cc1O | 1.72 µM (active) | 0.864 µM (active) | inactive | 49 µM (active) | inactive | 8.63 µM (active) | 2.73 µM (active) | 2.43 µM (active) | inactive | 0.195 µM (active) | 1.72 µM (active) | inactive | inactive | – | – | – | – | – | – | –
2 | NNc1nc(-c2ccc([N+](=O)[O-])cc2)cs1 | 68.6 µM (active) | 30.6 µM (active) | inactive | 15.5 µM (active) | inactive | – | 43.3 µM (active) | 9.69 µM (active) | – | 24.5 µM (active) | – | – | – | 54.5 µM (active) | 30.6 µM (active) | inactive | – | – | – | –
3 | CCN(C(=O)N(CC)c1ccccc1)c1ccccc1 | inactive | inactive | inactive | inactive | – | – | inactive | inactive | inactive | inactive | – | inactive | inactive | inactive | inactive | inactive | inactive | inactive | – | –
4 | O=C(OC[C@H]1O[C@@H](OC(=O)c2cc(O)c(O)c(OC(=O)c3cc(O)c(O)c(O)c3)c2)[C@H](OC(=O)c2cc(O)c(O)c(OC(=O)c3cc(O)c(O)c(O)c3)c2)[C@@H](OC(=O)c2cc(O)c(O)c(OC(=O)c3cc(O)c(O)c(O)c3)c2)[C@@H]1OC(=O)c1cc(O)c(O)c(OC(=O)c2cc(O)c(O)c(O)c2)c1)c1cc(O)c(O)c(OC(=O)c2cc(O)c(O)c(O)c2)c1 | 3.35 µM (active) and 16.5 µM (active) | 3.76 µM (active) and 16.5 µM (active) | inactive | 6.74 µM (active) | – | – | – | inactive | – | – | – | – | – | 21.1 µM (active) | 18.8 µM (active) | 21.1 µM (active) and 16.5 µM (active) | – | – | – | –
5 | Cc1cc(O)c(C(C)(C)C)cc1C(C)(C)C | 24.3 µM (active) | 21.7 µM (active) | inactive | 17.4 µM (active) | – | – | 54.5 µM (active) | inactive | – | 49 µM (active) | – | 54.5 µM (active) | 43.6 µM (active) | inactive | 54.5 µM (active) | – | – | – | – | –
6 | O=c1[nH]sc2ccccc12 | 5.45 µM (active) | 3.06 µM (active) | – | inactive | inactive | inactive | 30.6 µM (active) | inactive | – | – | – | 30.6 µM (active) | 54.9 µM (active) | inactive | 24.3 µM (active) | 68.6 µM (active) | – | – | inactive | -22
7 | Cc1c(C)c2c(c(C)c1OC(=O)CCC(=O)O)CC[C@@](C)(CCC[C@H](C)CCC[C@H](C)CCCC(C)C)O2 | 23.7 µM (active) | inactive | inactive | inactive | – | – | inactive | inactive | – | inactive | – | inactive | inactive | inactive | inactive | inactive | – | inactive | – | –
8 | CC1=C(/C=C/C(C)=C/C=C/C(C)=C/C=O)C(C)(C)CCC1 | 7.65 µM (active) | 8.58 µM (active) | inactive | 54.6 µM (active) | – | – | 15.3 µM (active) | inactive | – | – | – | 60.8 µM (active) | 34.5 µM (active) | 60.8 µM (active) | 30.5 µM (active) | – | – | – | – | –
9 | CCCCCCCC[P+](CCCCCCCC)(CCCCCCCC)CCCCCCCC | 4.3 µM (active) | 3.05 µM (active) | – | 15.4 µM (active) | – | 1.71 µM (active) | 1.53 µM (active) | inactive | – | 4.34 µM (active) | – | 10.8 µM (active) | 5.46 µM (active) | 8.58 µM (active) | 9.63 µM (active) | 19.2 µM (active) | – | – | 21.7 µM [cytotoxic] (active) | –
10 | CCCC(c1cc(C(C)(C)C)c(O)cc1C)c1cc(C(C)(C)C)c(O)cc1C | 3.9 µM (active) | 3.1 µM (active) | inactive | 19.7 µM (active) | – | – | 15.5 µM (active) | inactive | – | 17.6 µM (active) | – | 17.4 µM (active) | 12.5 µM (active) | – | 49.2 µM (active) | inactive | – | – | – | –
11 | N=C1N=C(N)c2cc3ccccc3cc21 | 12.9 µM (active) | 13.7 µM (active) | inactive | – | – | – | 19.9 µM (active) | 11.2 µM (active) | – | 54.9 µM (active) | – | 43.3 µM (active) | 25.9 µM (active) | – | 61.1 µM (active) | – | – | – | – | –
12 | CC(C)(C)c1ccc(C(=O)O)cc1 | inactive | inactive | inactive | inactive | – | – | inactive | – | – | inactive | – | inactive | inactive | inactive | inactive | inactive | – | inactive | – | –
13 | Oc1cccc2cc3cccc(O)c3c(O)c12 | inactive | inactive | inactive | inactive | – | – | inactive | inactive | inactive | inactive | – | inactive | inactive | – | inactive | inactive | – | – | – | –
14 | O=C(Oc1cccc2cccnc12)c1ccccc1 | 13.3 µM (active) | 13.3 µM (active) | – | inactive | inactive | inactive | 18.8 µM (active) | inactive | – | inactive | – | – | – | inactive | 21.1 µM (active) | inactive | – | – | inactive | –
